Experimental data published in the supplement of paper PMC8728848.
This is one part of a sample in which the strongest signals are shown more often than they occur.

Columns and labels:
Test in all cases: glycan array binding signal (z-score within array); higher = stronger binding
Settings in all cases: glycan notation: IUPAC condensed, linker removed; mutation: R186S
[1] = target: Fuc(a1-2)Gal(b1-3)GalNAc(b1-4)[Neu5Ac(a2-3)]Gal(b1-4)Glc
Procedure, shortened: (§1)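 Glycan array data came from 3228 arrays in the Consortium for Functional Glycomics database, and only arrays with an available protein sequence were kept. Glycan names were put into IUPAC-condensed notation, and columns mapping to the same glycan were averaged. The binding signal is a within-array Z-score, averaged across arrays of one protein sequence run at different concentrations or buffers and across linkers. A negative Z-score can be read as non-binding.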

[2] = target: Fuc(a1-2)Gal(b1-4)[Fuc(a1-3)]GlcNAc(b1-2)Man(a1-3)[Fuc(a1-2)Gal(b1-4)[Fuc(a1-3)]GlcNAc(b1-2)Man(a1-6)]Man(b1-4)GlcNAc(b1-4)GlcNAc
Procedure, shortened: as §1

[3] = target: Fuc(a1-2)Gal(b1-4)[Fuc(a1-3)]GlcNAc(b1-3)Gal(b1-4)[Fuc(a1-3)]GlcNAc(b1-3)Gal(b1-4)[Fuc(a1-3)]GlcNAc
Procedure, shortened: as §1

[4] = target: Fuc(a1-2)[Gal(a1-3)]Gal(b1-3)GlcNAc(b1-2)Man(a1-3)[Fuc(a1-2)[Gal(a1-3)]Gal(b1-3)GlcNAc(b1-2)Man(a1-6)]Man(b1-4)GlcNAc(b1-4)GlcNAc
Procedure, shortened: as §1

[5] = target: Fuc(a1-2)[Gal(a1-3)]Gal(b1-4)GlcNAc(b1-2)Man(a1-3)[Fuc(a1-2)[Gal(a1-3)]Gal(b1-4)GlcNAc(b1-2)Man(a1-6)]Man(b1-4)GlcNAc(b1-4)GlcNAc
Procedure, shortened: as §1

[6] = target: Fuc(a1-2)[GalNAc(a1-3)]Gal(b1-3)GlcNAc(b1-2)Man(a1-3)[Fuc(a1-2)[GalNAc(a1-3)]Gal(b1-3)GlcNAc(b1-2)Man(a1-6)]Man(b1-4)GlcNAc(b1-4)GlcNAc
Procedure, shortened: as §1

[7] = target: Fuc(a1-3)[Gal(b1-4)]GlcNAc(b1-2)Man(a1-3)[Fuc(a1-3)[Gal(b1-4)]GlcNAc(b1-2)Man(a1-6)]Man(b1-4)GlcNAc(b1-4)GlcNAc
Procedure, shortened: as §1

Fuc(b1-3)GlcNAc = target: Fuc(b1-3)GlcNAc
Procedure, shortened: as §1

[8] = target: Gal(a1-3)Gal(b1-4)[Fuc(a1-3)]GlcNAc(b1-2)Man(a1-3)[Gal(a1-3)Gal(b1-4)[Fuc(a1-3)]GlcNAc(b1-2)Man(a1-6)]Man(b1-4)GlcNAc(b1-4)GlcNAc
Procedure, shortened: as §1

[9] = target: Gal(b1-3)GlcNAc(b1-3)GalNAc
Procedure, shortened: as §1

[10] = target: Gal(b1-3)[Fuc(a1-4)]GlcNAc(b1-2)Man(a1-3)[Gal(b1-3)[Fuc(a1-4)]GlcNAc(b1-2)Man(a1-6)]Man(b1-4)GlcNAc(b1-4)GlcNAc
Procedure, shortened: as §1

[11] = target: Gal(b1-3)[Neu5Ac(a2-6)]GalNAc
Procedure, shortened: as §1

[12] = target: Gal(b1-4)GlcNAc(b1-2)Man(a1-3)[Gal(b1-4)GlcNAc(b1-2)Man(a1-6)]Man(b1-4)GlcNAc(b1-4)[Fuc(a1-6)]GlcNAc
Procedure, shortened: as §1

[13] = target: Gal(b1-4)GlcNAc(b1-2)Man(a1-6)[Man(a1-3)]Man(b1-4)GlcNAc(b1-4)GlcNAc
Procedure, shortened: as §1

[14] = target: Gal(b1-4)GlcNAc(b1-2)[Gal(b1-4)GlcNAc(b1-4)]Man(a1-3)[Gal(b1-4)GlcNAc(b1-2)Man(a1-6)]Man(b1-4)GlcNAc(b1-4)GlcNAc
Procedure, shortened: as §1

[15] = target: Gal(b1-4)GlcNAc(b1-3)Gal(b1-3)GlcNAc
Procedure, shortened: as §1

[16] = target: GalNAc(b1-4)GlcNAc(b1-2)Man(a1-3)[GalNAc(b1-4)GlcNAc(b1-2)Man(a1-6)]Man(b1-4)GlcNAc(b1-4)GlcNAc
Procedure, shortened: as §1

Glc(a1-6)Glc(a1-6)Glc = target: Glc(a1-6)Glc(a1-6)Glc
Procedure, shortened: as §1

GlcA(b1-6)Gal = target: GlcA(b1-6)Gal
Procedure, shortened: as §1

[17] = target: GlcNAc(a1-4)Gal(b1-4)GlcNAc(b1-3)Gal(b1-4)Glc
Procedure, shortened: as §1

[18] = target: GlcNAc(b1-2)Man(a1-3)[GlcNAc(b1-2)Man(a1-6)]Man(b1-4)GlcNAc(b1-4)[Fuc(a1-6)]GlcNAc
Procedure, shortened: as §1

GlcNAc(b1-3)Gal = target: GlcNAc(b1-3)Gal
Procedure, shortened: as §1

GlcNAc(b1-3)Gal(b1-4)Glc = target: GlcNAc(b1-3)Gal(b1-4)Glc
Procedure, shortened: as §1

[19] = target: GlcNAc(b1-6)Gal(b1-4)GlcNAc
Procedure, shortened: as §1

GlcNAc(b1-6)GalNAc = target: GlcNAc(b1-6)GalNAc
Procedure, shortened: as §1

Kdn(a2-3)Gal(b1-4)Glc = target: Kdn(a2-3)Gal(b1-4)Glc
Procedure, shortened: as §1

Kdn(a2-6)Gal(b1-4)GlcNAc = target: Kdn(a2-6)Gal(b1-4)GlcNAc
Procedure, shortened: as §1

[20] = target: Man(a1-2)Man(a1-2)Man(a1-3)Man
Procedure, shortened: as §1

Man(a1-2)Man(a1-3)Man = target: Man(a1-2)Man(a1-3)Man
Procedure, shortened: as §1

[21] = target: Neu5Ac(a2-3)Gal(b1-3)GalNAc(b1-3)Gal(a1-4)Gal(b1-4)Glc
Procedure, shortened: as §1

B1: Gal 3 (Homo sapiens), P17931 (protein)
chain: MADNFSLHDALSGSGNPNPQGWPGAWGNQPAGAGGYPGASYPGAYPGQAPPGAYPGQAPPGAYHGAPGAYPGAPAPGVYPGPPSGPGAYPSSGQPSAPGAYPATGPYGAPAGPLIVPYNLPLPGGVVPRMLITILGTVKPNANILDFQRGNDVAFHFNPRFNENNRRVIVCNTKLDNNWGREESQSVFPFESGKPFKIQVLVEPDHFKVAVNDAHLLQYNHRVKKLNEISKLGISGDIDLTSASYTMI
glycan array binding signal (z-score) [1]: -0.057
glycan array binding signal (z-score) [2]: 0.064
glycan array binding signal (z-score) [3]: -0.032
glycan array binding signal (z-score) [4]: 19.8
glycan array binding signal (z-score) [5]: 0.619
glycan array binding signal (z-score) [6]: 0.242
glycan array binding signal (z-score) [7]: 0.045
glycan array binding signal (z-score) (Fuc(b1-3)GlcNAc): -0.041
glycan array binding signal (z-score) [8]: -0.061
glycan array binding signal (z-score) [9]: -0.079
glycan array binding signal (z-score) [10]: 0.028
glycan array binding signal (z-score) [11]: -0.068
glycan array binding signal (z-score) [12]: -0.086
glycan array binding signal (z-score) [13]: -0.047
glycan array binding signal (z-score) [14]: -0.042
glycan array binding signal (z-score) [15]: -0.007
glycan array binding signal (z-score) [16]: -0.023
glycan array binding signal (z-score) (Glc(a1-6)Glc(a1-6)Glc): -0.051
glycan array binding signal (z-score) (GlcA(b1-6)Gal): -0.057
glycan array binding signal (z-score) [17]: -0.057
glycan array binding signal (z-score) [18]: -0.012
glycan array binding signal (z-score) (GlcNAc(b1-3)Gal): -0.059
glycan array binding signal (z-score) (GlcNAc(b1-3)Gal(b1-4)Glc): -0.053
glycan array binding signal (z-score) [19]: -0.076
glycan array binding signal (z-score) (GlcNAc(b1-6)GalNAc): -0.058
glycan array binding signal (z-score) (Kdn(a2-3)Gal(b1-4)Glc): -0.004
glycan array binding signal (z-score) (Kdn(a2-6)Gal(b1-4)GlcNAc): -0.071
glycan array binding signal (z-score) [20]: -0.067
glycan array binding signal (z-score) (Man(a1-2)Man(a1-3)Man): -0.024
glycan array binding signal (z-score) [21]: 0.003
